Source: PubChem
An excerpt weighted towards active compounds, which were near 2.3% of everything screened.
proKLK7 act: proKLK7 (human) activation, primary screen. purified proKLK7, EDANS-DABCYL substrate fluorescence; 100% is mature enzyme control, 0% vehicle. activation, % at 7 µM. hit rate 0.9% among 370,000. AID 652039;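 active = activation above the mean of all tested compounds plus 3 SD, computed per campaign excluding outliers beyond control limits, cut at about 13% in these data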
ADAM17 inh: inhibits human ADAM17; P78536; recombinant ADAM17, EDANS/DABCYL FRET peptide cleavage; inhibition, % at 6.95 µM; hit rate 0.83% among 370,000; AID 720648;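 active = inhibition above the mean of compounds lying between control limits plus 3 SD, set per campaign, cut at about 8.5% in these data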
V-ATPase pHluor: alters yeast V-ATPase proton transport; S. cerevisiae, pHLuorin cytosolic pH fluorescence; hit rate 0.37% among 350,000; response, % at 10 µM; AID 504577; in the data active = response mostly above about 7.3%, no sharp cut-off; inactive = mostly below about 5.4%; also: actives read high
ADAM10 inh: inhibits human ADAM10 | AID 720582 | inhibition, % at 7 µM | O14672 | recombinant ADAM10, EDANS/DABCYL FRET peptide cleavage, 3 h | hit rate 0.62% among 370,000;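 active = inhibition above a per-campaign cutoff equal to the mean of compounds falling between control-based bounds plus 3 SD, cut at about 20% in these data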
Target sequence (O14672 214-748 limits assumed): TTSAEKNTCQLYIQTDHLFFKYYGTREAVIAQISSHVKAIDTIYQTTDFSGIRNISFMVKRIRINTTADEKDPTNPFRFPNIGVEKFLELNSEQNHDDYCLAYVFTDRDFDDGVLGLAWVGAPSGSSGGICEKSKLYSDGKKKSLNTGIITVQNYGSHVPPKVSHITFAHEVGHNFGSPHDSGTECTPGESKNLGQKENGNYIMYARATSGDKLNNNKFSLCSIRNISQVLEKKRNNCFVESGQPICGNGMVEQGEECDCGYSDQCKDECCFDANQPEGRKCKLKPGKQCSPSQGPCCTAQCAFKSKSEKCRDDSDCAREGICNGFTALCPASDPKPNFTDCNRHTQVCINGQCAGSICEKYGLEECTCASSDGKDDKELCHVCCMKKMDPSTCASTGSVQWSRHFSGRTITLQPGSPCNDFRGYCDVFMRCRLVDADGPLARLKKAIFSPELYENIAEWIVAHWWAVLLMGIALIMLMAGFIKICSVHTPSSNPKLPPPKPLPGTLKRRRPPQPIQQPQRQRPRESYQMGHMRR
KLK7 act conf: proKLK7 activation, confirmation; shares compounds with proKLK7 act; AID 686949; purified proKLK7, EDANS-DABCYL substrate fluorescence; scaled: vehicle 0, mature enzyme 100; hit rate 68% among 3,200; activation, % at 7 µM;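 active = activation, as change over the incubation, above the mean of all tested compounds plus 3 SD, cut at about 13% in these data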
EDANS-DABCYL int: fluorescence interference counter-screen for KLK7 activators; AID 686952; EDANS-DABCYL substrate fluorescence interference, no enzyme, 4 h; solvent 0%, active enzyme control 100%; hit rate 80% among 3,200; activation, % at 7 µM; shares compounds with proKLK7 act;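 active = activation above the all-compound mean plus 3 SD, ignoring values outside control-based bounds, cut at about 4.8% in these data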;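 also: value is the 4 h activation minus the activation read at time zero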
Of the large screens only hits and unclear results are named; the others gave an inactive call (follow-up assays come after a bar, where shown).

Cc1cccc(OCCCn2ccnc2)c1	none
Cc1cc(=O)oc2cc(OC(=O)c3ccccc3)ccc12	proKLK7 act 117 | KLK7 act conf 519 | EDANS-DABCYL int 377
CN(C)C(=O)C[C@H]1C[C@@H]2c3cc(NC(=O)NC4CCCC4)ccc3O[C@@H]2[C@@H](CO)O1	none (no result: V-ATPase pHluor)
CCOc1cc(C2C(C#N)=C(N)OC3=C2C(=O)CC(C)(C)C3)cc([N+](=O)[O-])c1O (stereo unspecified)	none
COc1ccc(Cn2cc(CN3[C@@H](c4ccccc4)COc4cc(Br)ccc4S3(=O)=O)nn2)cc1	none (no result: V-ATPase pHluor)
CCc1c(-c2ccc(Br)cc2)ncn1CCc1ccccc1OC	none (no result: V-ATPase pHluor)
CCOCCC(=O)Nc1ccc2c(c1)c(=O)n(C)n2CC=C(C)C	proKLK7 act 25.7 (no result: V-ATPase pHluor) | KLK7 act conf 15.0 | EDANS-DABCYL int 17.2
CCCCNc1ccc2c(c1)OC[C@H](CC(C)C)NS2(=O)=O	none (no result: V-ATPase pHluor)
CC(C)(C)OC(=O)N1CCC2CCN(S(C)(=O)=O)CC21 (stereo unspecified)	none (no result: V-ATPase pHluor)
CCS(=O)(=O)Nc1ccc(-c2nc3cccnc3s2)cc1	proKLK7 act 63.9 | KLK7 act conf 60.2 | EDANS-DABCYL int 67.6
CN(C)S(=O)(=O)c1cccc(NC(=S)NC2CCCCC2)c1	none
CNc1nc(-c2ccccc2)c2sccc2n1	proKLK7 act 26 (no result: V-ATPase pHluor) | KLK7 act conf 16 | EDANS-DABCYL int 20
c1ccn2c(c1)nc1c2nc2ccccn21	proKLK7 act 81 | KLK7 act conf 70 | EDANS-DABCYL int 73
CCCCCNc1nc(N2CCCC2)c2c(c1C#N)CCN(C)C2	none
Cc1ccc(NC(CC(=O)c2ccccc2)c2ccc(F)cc2)cc1 (stereo unspecified)	none
Cc1ccc(S(=O)(=O)NCCc2cn3nc(C)c(C)nc3n2)cc1C	proKLK7 act 57.9 | KLK7 act conf 41.3 | EDANS-DABCYL int 49.3
CCOC(=O)c1cc2c(ccc3ccccc32)oc1=O	none
CCOP(=O)(OCC)c1nc(-c2cccc3ccccc23)oc1N1CCOCC1	proKLK7 act 63 | KLK7 act conf 63 | EDANS-DABCYL int 58
Cc1cc(C)c2c(N)c3cccc(C)c3nc2n1	proKLK7 act 15 | KLK7 act conf 46 | EDANS-DABCYL int 42
COc1ccc(-c2cc(-c3ccccc3)nc3ncnn23)cc1	proKLK7 act 15 | KLK7 act conf inactive | EDANS-DABCYL int inactive
CC1(C)Nc2ccccc2C(=O)N1NS(=O)(=O)c1ccccc1	proKLK7 act 75 | KLK7 act conf 46 | EDANS-DABCYL int 42
COc1ccc(-n2c(O)c(/C=N/NS(=O)(=O)c3ccc(C)cc3)c3ccccc3c2=O)cc1OC	proKLK7 act 48.4 | KLK7 act conf inactive | EDANS-DABCYL int inactive
CCCCC1C2C(=O)N(c3ccc(C)cc3)C(=O)C2ON1c1ccccc1 (stereo unspecified)	proKLK7 act 15 | KLK7 act conf 36 | EDANS-DABCYL int 34
CC1(C)Cc2c(sc(NC(=O)c3ccc(S(=O)(=O)N4CCCC4)cc3)c2C#N)C(C)(C)N1	proKLK7 act 38.4 | KLK7 act conf 140.7 | EDANS-DABCYL int 154.1
COc1ccc(S(=O)(=O)NCCc2cn3nc(C)c(C)nc3n2)cc1C	proKLK7 act 32.7 | KLK7 act conf 37.0 | EDANS-DABCYL int 45.1
COCCCNC(=O)CSc1nnc(-c2ccncc2)n1-c1ccc(OC)cc1	none (no result: V-ATPase pHluor)
CC(C)CN(CC(C)C)C(=O)CSc1nc2cccnc2n1C	none (no result: V-ATPase pHluor)
CC(=O)N1CCN(C2c3cccc4cccc(c34)C2NS(=O)(=O)c2ccccc2)CC1 (stereo unspecified)	none
CC1(C)CC(=O)C2=C(C1)OC(N)=C(C#N)C2c1cc2c(cc1[N+](=O)[O-])OCO2 (stereo unspecified)	proKLK7 act 108 | KLK7 act conf 65 | EDANS-DABCYL int 66
Cc1ccc(NC(=O)Cc2cccc(OC(F)F)c2)c(S(=O)(=O)N2CCOCC2)c1	none (no result: V-ATPase pHluor)
COc1ccccc1N/N=C/c1c(CO)cnc(C)c1O	proKLK7 act 20.6 | KLK7 act conf 34.4 | EDANS-DABCYL int 39.0
